Assay outcomes: PubChem, NMMLSC
Rac1 wt modul: human Rac1 wildtype GTP binding, inhibitors and activators. P63000. GST-Rac1 beads, fluorescent GTP binding, flow cytometry; actives lie on both sides; 0 = cold GTP competed, 100 = untreated. GTP binding activity (% of control), % at 10 µM. 0.27% of 190,000 active. AID 757;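 active = GTP binding activity at least 20 points away from the 100% control level, either lower or higher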
Rab2 wt GTP: changes GTP binding to wildtype dog Rab2A, up or down | P61105 | GST-Rab2 wt beads, Bodipy-GTP binding, flow cytometry | GTP binding activity, % at 10 µM | 0.19% of 190,000 active | AID 760;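 active = GTP binding activity at least 20 points away from 100%, either lowered or raised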;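 note: 0% = beads with excess unlabeled GTP and 100% = no-compound control corrected for plate trend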
Cdc42 wt GTP: modulators (inhibitors or activators) of GTP binding to human Cdc42 wildtype. GST-Cdc42 beads, Bodipy-GTP binding, flow cytometry; actives lie on both sides. percent activity (GTP binding), % at 10 µM. 0.2% of 190,000 active. AID 761;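 active = percent activity GTP binding at least 20 points away from the 100% baseline, either down as inhibitor or up as activator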;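 note: median bead fluorescence of bound Bodipy-FL-GTP at 100 nM; 0% = excess unlabeled GTP control and 100% = no compound control; below 100% means less GTP binding so inhibitor and above means activator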
Target sequence (P60953 whole entry, looked up): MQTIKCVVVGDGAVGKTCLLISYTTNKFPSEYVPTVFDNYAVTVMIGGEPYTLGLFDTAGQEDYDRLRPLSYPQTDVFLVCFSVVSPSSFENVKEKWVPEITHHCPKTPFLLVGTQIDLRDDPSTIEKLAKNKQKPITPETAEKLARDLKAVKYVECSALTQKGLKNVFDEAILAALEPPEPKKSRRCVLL
Rab7 wt modul: dog Rab7 wildtype GTP binding, inhibitors and activators. GST-Rab7 beads, fluorescent GTP binding, flow cytometry; actives lie on both sides; untreated = 100%, excess cold GTP = 0%. GTP binding activity (percent of control), % at 10 µM. 0.055% of 190,000 active. AID 758;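 active = fluorescent GTP binding to Rab7 beads changed by at least 20 points from the 100% baseline, either direction, mostly lower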;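 note: median green fluorescence of bound Bodipy-FL-GTP per Rab7 bead population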
HRas wt GTP bind: changes GTP binding to wildtype human HRas; P01112; GST-Ras wt beads, Bodipy-FL-GTP binding, flow cytometry; actives lie on both sides; GTP binding activity, % at 10 µM; 0.14% of 190,000 active; AID 759;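 active = GTP binding activity at least 20% away from the 100% baseline, either lowered as inhibitor or raised as activator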;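 note: 0% = unlabeled GTP competition control and 100% = no-compound control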
Target sequence (P01112 whole entry, looked up): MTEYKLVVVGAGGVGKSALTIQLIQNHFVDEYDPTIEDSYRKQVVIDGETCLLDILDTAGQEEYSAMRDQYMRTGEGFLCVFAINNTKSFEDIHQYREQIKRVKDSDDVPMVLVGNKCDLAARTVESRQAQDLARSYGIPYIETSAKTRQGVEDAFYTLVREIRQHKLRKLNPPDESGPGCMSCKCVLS
Rac1 mut GTP: modulators of GTP binding to human Rac1 activated mutant. GST-Rac1 activated beads, fluorescent GTP binding, flow cytometry; actives lie on both sides; 100% means binding = to untreated wells. 0.11% of 190,000 active. percent activity (GTP binding), % at 10 µM;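 active = GTP binding at least 20 percentage points away from the 100% baseline, in either direction, so actives lie on both sides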
* hit, by the source's call; [ ] = remark or other dose. Hits are enriched below; roughly 0.38% of the tested compounds scored in any of these assays.

SMILES	Rac1 wt modul	Rab2 wt GTP	Cdc42 wt GTP	Rab7 wt modul	HRas wt GTP bind	Rac1 mut GTP
Nc1c([N+](=O)[O-])cc(-c2cnc[nH]2)cc1[N+](=O)[O-]	84.0	77.0*	77.0*	94.0	78.0*	88.0
CC(=O)N=c1n(C)c2ccccc2n1CCOc1ccccc1	102.0	101.0	100.0	100.0	103.0	101.0
CN(/N=C/C=C/c1ccccc1)C1=NS(=O)(=O)c2ccccc21	65.0*	72.0*	74.0*	86.0	68.0*	81.0
COc1ccc(CC(=O)Nc2ccc(S(=O)(=O)NC(C)C)cc2)cc1	27.0*	29.0*	30.0*	22.0*	33.0*	29.0*
CCOC(=O)C1=NN(c2ccc(C)cc2)CC1C(=O)OC (stereo unspecified)	123.0*[activator]	97.0	118.0	95.0	96.0	97.0
Cc1noc(C)c1COc1cccc(C(=O)NCc2ccccc2Cl)c1	72.0*	69.0*	71.0*	67.0*	52.0*	74.0*
CC(/C=N/NC(=O)c1cc(-c2cccnc2)nc2c1c(C)nn2-c1ccccc1)=C\c1ccccc1	102.0	97.0	98.0	100.0	97.0	95.0
CC(CCc1ccccc1)NC(=O)CN1CCSc2ccccc21 (stereo unspecified)	100.0	95.0	97.0	97.0	95.0	95.0
Cc1ccc2nc(CSc3nc(C)cc(C)c3C#N)[nH]c2c1	122.0*[activator]	101.0	114.0	102.0	107.0	105.0
S=C(NCCc1ccccc1)N1CCn2cccc2C1c1cccnc1 (stereo unspecified)	78.0*	80.0	78.0*	86.0	81.0	77.0*
Cc1cc(C)c(S(=O)(=O)Nc2cccc(S(=O)(=O)NC3=NCCC3)c2)c(C)c1	99.0	96.0	91.0	102.0	96.0	95.0
O=c1cc(-c2ccccc2)n(S(=O)(=O)c2ccccc2)o1	101.0	96.0	98.0	95.0	97.0	100.0
CC1=C(C#N)c2nc(N)c(C#N)c(C)c2/C1=C\c1ccc(-c2ccccc2C(=O)O)o1	75.0*	76.0*	78.0*	88.0	81.0	81.0
O=C(O)CCC(=O)Nc1ccc(C(=O)OC2CCCCC2)cc1	97.0	99.0	97.0	96.0	99.0	99.0
CC1CN(CC(=O)NN=C(c2ccccc2)c2ccccc2)CC(C)O1 (stereo unspecified)	102.0	97.0	99.0	95.0	97.0	98.0
CC(C)c1ccc(O)c(NC(=S)NC(=O)CCc2ccccc2)c1	97.0	97.0	96.0	104.0	97.0	92.0
CCOC(=O)c1cc(C(=O)OCC)c(=O)[nH]c1N1CCCC1	51.0*	54.0*	56.0*	24.0*	57.0*	50.0*
COc1ccc(CN2C(=O)/C(=C/c3ccc(-c4ccc(Cl)c(C(=O)O)c4)o3)SC2=S)cc1	76.0*	79.0*	75.0*	84.0	73.0*	76.0*
CN(/N=C/c1cccnc1)C1=NS(=O)(=O)c2ccccc21	69.0*	70.0*	78.0*	84.0	68.0*	83.0
CCOC(=O)Cn1nnnc1C(CC)N(Cc1cccs1)Cc1cc2cc(C)ccc2[nH]c1=O (stereo unspecified)	102.0	100.0	100.0	103.0	102.0	99.0
COc1cccc2c(SCC(=O)N/N=C/c3ccc(O)cc3O)cc(C)nc12	66.0*	66.0*	66.0*	85.0	72.0*	83.0
COc1ccc(CCNC(=O)c2ccc(CNc3nc(=S)[nH]c4ccccc34)cc2)cc1OC	96.0	101.0	102.0	105.0	98.0	96.0
C/C(CC(=O)Nc1cc(Cl)ccc1Cl)=N\NC(=O)c1ccccc1Br	101.0	96.0	99.0	95.0	94.0	97.0
Fc1ccc(-c2n[nH]c(=S)c3ccccc23)cc1	99.0	97.0	95.0	98.0	96.0	93.0
OCCC1CN(Cc2ccccc2O)CCN1CCc1ccccc1 (stereo unspecified)	12.0*	16.0*	16.0*	10.0*	18.0*	13.0*
Cc1sc(NC(=O)c2ccco2)c(CN2CCN(Cc3ccccc3)CC2)c1C	93.0	93.0	91.0	99.0	92.0	92.0
CN1CCN(S(=O)(=O)c2cccc(C(=O)Nc3sc4c(c3C(N)=O)CCCC4)c2)CC1	72.0*	77.0*	79.0*	85.0	80.0	87.0
COc1cc2[nH]c(=S)nc(NCCC(C)C)c2cc1OC	52.0*	59.0*	56.0*	85.0	64.0*	71.0*
NC1=NC(=O)/C(=C/c2cn(CCC(=O)O)nc2-c2ccc(F)cc2)S1	96.0	98.0	97.0	98.0	97.0	100.0
